The text below walks through data of article PMC5540273 (PLoS ONE, 2017).
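Note: KINOMEscan kinase panel screen.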

The test system of the assay is MAPKAPK5. The settings on record: concentration: 1 μM, replicates: in singlicate; n = 1.
For `CC(C)(C)c1ccc2nccc(Nc3cccc(O)c3)c2c1` [GW856795], the “%Inh” value was 0%.
On to `COc1cc2c(cc1OCCN1CCNCC1)ncc1c3ccc(C#N)cc3[nH]c21`, for which the “%Inh” value is recorded as 0%.
Next, `COc1cc(Nc2nccc(-c3c(-c4cccc(NC(=O)c5c(F)cccc5F)c4)nn4ccccc34)n2)cc(OC)c1OC` [GSK323521]: 3%; `Cc1ccc(S(=O)(=O)Nc2ccc(Nc3nccc(Nc4cccc5[nH]ncc45)n3)cc2)cc1` [GSK581271]: 0%; `CCc1ccc(-c2ccc3c(c2)-c2c(cnn2C)S(=O)(=O)N3C)cc1`: 0%.
Regarding `O=C(Nc1cccc(-c2nn3ncccc3c2-c2ccnc(Nc3ccccc3)n2)c1)c1c(F)cccc1F` [GSK198271], the “%Inh” value came out at 0%.
On to `Fc1ccc(-c2ncn(C3CCNCC3)c2-c2ccnc(Oc3ccc(-c4ccccc4)cc3)n2)cc1` [SB-245391], for which the “%Inh” value is listed as 0%.
For `CN(c1ccc(NC(=O)Nc2cc(C(F)(F)F)ccc2F)cc1)c1ccnc(Nc2ccc(S(N)(=O)=O)cc2)n1` [GW809893], the “%Inh” value was found to be 0%.
Under `CC(=O)Nc1nc2cnc(Nc3cc(NC(=O)c4cccc(C5(C#N)CC5)c4Cl)ccc3C)nc2s1` stands 0%; under `Cl.c1ccc(-c2ccc3c(Nc4ccc5[nH]ncc5c4)ccnc3c2)nc1` [GW440137], 0%.
Consider `COc1cc(Nc2ncc3c(C)nc(-c4cc5ccccc5[nH]4)n3n2)cc(OC)c1OC` [GW869516], for which the “%Inh” value amounted to 0%.
For the molecule `COC(=O)Nc1nc2ccc(Oc3ccc(NC(=O)Nc4cc(C(F)(F)F)ccc4F)cc3)cc2n1C.Cl` [GW692089], the “%Inh” value is on record as 0%.
In the case of `Nc1n[nH]c2cnc(-c3ccccc3)cc12` [SB-642124], the “%Inh” value is 0%.
For `COc1cc(Nc2nccc(N3CCC(NC(=O)Nc4cccc(C(C)=O)c4)C3)n2)cc(OC)c1OC` (stereo not shown) [GSK1379753], the “%Inh” value worked out at 0%.
As for `O=C(NC1CCN(c2ccnc(Nc3ccc(F)cc3)n2)C1)c1cc2ccccc2s1` (stereo not shown) [GSK1379716], the “%Inh” value came to 0%.
In the case of `c1ccc(-c2cnc3nccnn23)cc1` [AH20685], the “%Inh” value is 0%.
In the case of `Nc1ncnc2c1nc(-c1ccccc1)n2-c1ccccc1` [SKF-97293], the “%Inh” value came to 0%.
In the case of `CN(C)Cc1ccc(-c2ccc3c(Nc4ccc(Oc5ccccn5)cc4)ccnc3c2)o1` [GW567148], the “%Inh” value was 0%.
On to `COc1cc(Nc2nccc(N3CCC(NC(=O)c4cc5ccccc5s4)C3)n2)cc(OC)c1OC` (stereo not shown) [GSK1379760], for which the “%Inh” value is recorded as 1%.
Turning to `Cl.Cl.NCC(NCc1ccc(-c2ccnc3[nH]ccc23)s1)c1ccccc1` (stereo not shown) [GSK1321565], the “%Inh” value was 0%.
Under `Cl.NC(=O)c1cccc(Nc2nccc(Nc3ccc(Oc4c(Cl)cccc4Cl)c(Cl)c3)n2)c1` [GW659009] stands 0%; under `O=C(Nc1ccccc1F)NC1CCN(c2ccnc(Nc3ccc(F)cc3)n2)CC1` [GSK1379800], 0%.
With `Cc1ccc(C(=O)N2CC[C@@H](O)C2)cc1-n1c(C)cc(OCc2ccc(F)cc2F)c(Br)c1=O`, the “%Inh” value stood at 0%.
Under `CN(C)S(=O)(=O)c1cc(-c2ccc3nccc(-c4cccc(S(N)(=O)=O)c4)c3c2)cnc1N` [GSK1669921] stands 8%.
For the molecule `O=c1[nH]cc(-c2ccc(N3CCOCC3)cc2)c2sc(-c3cn[nH]c3)cc12` [GSK2276055], the “%Inh” value is on record as 2%.
With `CCCCc1nn2ncccc2c1-c1ccnc(Nc2ccc(N3CCN(C)CC3)cc2)n1` [GW684941], the “%Inh” value was 0%.
Next, `O=C(Nc1cccc(-c2nn3ccccc3c2-c2ccnc(Nc3cccc(F)c3)n2)c1)c1c(F)ccc(F)c1Cl` [GSK357952]: 0%; `c1ccc(-c2n[nH]cc2Nc2ccnc3ccccc23)nc1` [GW694077]: 0%.
As to `COc1cc(Nc2nccc(-c3c(-c4cccc(NC(=O)c5c(F)cccc5F)c4)nn4ncccc34)n2)cc(OC)c1OC` [GSK327238], the “%Inh” value is 0%.
As for `COc1cccc(C(=O)Nc2cccc(Oc3ccc4nc(NC(=O)C5CC5)cn4n3)c2)c1`, the “%Inh” value is given as 0%.
`COCCOCCOc1cc2ncc3c4ccc(C#N)cc4[nH]c3c2cc1OC`: the “%Inh” value is 0%.
Under `Nc1ncc(-c2ccc3nccc(-c4ccncc4)c3c2)cc1S(=O)(=O)N1CCOCC1` [GSK1627798] stands 0%; under `Cc1cccc(NC(=O)Nc2ccc(Oc3ncnc4ccn(C)c34)cc2)c1`, 0%; under `CN1CCN(Cc2cccc(-c3ccc4c(Nc5ccc(Oc6ccccc6)cc5)ccnc4c3)c2)CC1` [GW578342], 0%.
Take `COc1cccc(C2=C(Nc3ccc(Cl)c(C(=O)O)c3)C(=O)NC2=O)c1` [SB-390769]: the “%Inh” value came out at 0%.
`COc1ccc(Nc2nccc(NCCNC(=O)c3cc4ccccc4s3)n2)cc1` [GSK1379896]: the “%Inh” value was 0%.
Under `COc1ccc(CNC(=O)NC2CCN(c3ccnc(Nc4ccc(F)cc4)n3)CC2)cc1` [GSK1379788] stands 0%.
